Results on 21 sequences are retold here after the OligoGym collection.
Further: reference of the scale not given here.

The target in one test is AMICA1. Description: pooled miR-30 sensor sort-seq; sequence = guide strand. The conditions noted are these: shRNA.
TCTGGATTAGTCTTCTTCGTGT had a sensor-assay potency score (higher = more potent) of -0.36.

Turning to TTTGTCTTCTGTGCTCTGGAAA, the sensor-assay potency score (higher = more potent) was -0.894.

AATAGTATAGCACATATTCGTC registered a sensor-assay potency score (higher = more potent) of -1.02.

In turn, TATCAGAACAGGGAGCAGCAGG gave a sensor-assay potency score (higher = more potent) of -0.745.

TTGCACATCTTGGAGCAGGAGA showed a sensor-assay potency score (higher = more potent) of -0.908.

TATCTCTGGATTAGTCTTCTTC gave a sensor-assay potency score (higher = more potent) of -0.382.

Sequence TTTTCAAGTGAGTTGTTCCGAT came in with a sensor-assay potency score (higher = more potent) of -0.169.

Sequence TATAGCACATATTCGTCCTTGG had a sensor-assay potency score (higher = more potent) of -0.0697.

TCTATCTTGAATATACATTTGT: the sensor-assay potency score (higher = more potent) was -0.466.

In turn, TATACATTTGTCTTCTGTGCTC had a sensor-assay potency score (higher = more potent) of -0.0847.

TGAATATACATTTGTCTTCTGT registered a sensor-assay potency score (higher = more potent) of -0.514.

The sequence TTCTTGAACACCAGGTTCCCTA yielded a sensor-assay potency score (higher = more potent) of -1.01.

A further test concerns the target AMOTL1. The description is as above. The conditions noted are these: shRNA.
In turn, TTAACTTTGTTTGCAAACCTAC registered a sensor-assay potency score (higher = more potent) of 0.352.

TTCTTGAGTGAGGTTTTCCGTG displayed a sensor-assay potency score (higher = more potent) of -0.593.

As for TTGTCAGTCTGTGTGCTGCTGT, the sensor-assay potency score (higher = more potent) was found to be 0.0814.

For TTGCAGTCCGCACTGCTGCTAA, the sensor-assay potency score (higher = more potent) is -0.698.

Regarding TAATCATAGCATCTTTCTCTAT, the sensor-assay potency score (higher = more potent) was -1.

In turn, TTTGTCTTCATGCCCTTCGTAT registered a sensor-assay potency score (higher = more potent) of -0.754.

For the sequence TTGTGGGTCTTCTTGAGTGAGG, the sensor-assay potency score (higher = more potent) was -0.72.

TAGCAGTCTCTAGTCGATCTCG came in with a sensor-assay potency score (higher = more potent) of -0.33.

As to TTCTTTTTCAAACTTGTGGAGC, the sensor-assay potency score (higher = more potent) was -0.646.
